Source: PubChem BioAssay (Paczesny and Yang Labs, IUPUI and University of Michigan)
ST2 IL33 inh: inhibitors of human ST2 (IL1RL1) binding to IL-33 | inhibition, % for hits at 17 µM | 2.3% of 78,000 active | AlphaLISA ST2-Fc/biotin-IL-33 interaction, 1 h | AID 1259354 | Q01638; in the data active means inhibition above about 30%
Target sequence (Q01638 whole entry, looked up): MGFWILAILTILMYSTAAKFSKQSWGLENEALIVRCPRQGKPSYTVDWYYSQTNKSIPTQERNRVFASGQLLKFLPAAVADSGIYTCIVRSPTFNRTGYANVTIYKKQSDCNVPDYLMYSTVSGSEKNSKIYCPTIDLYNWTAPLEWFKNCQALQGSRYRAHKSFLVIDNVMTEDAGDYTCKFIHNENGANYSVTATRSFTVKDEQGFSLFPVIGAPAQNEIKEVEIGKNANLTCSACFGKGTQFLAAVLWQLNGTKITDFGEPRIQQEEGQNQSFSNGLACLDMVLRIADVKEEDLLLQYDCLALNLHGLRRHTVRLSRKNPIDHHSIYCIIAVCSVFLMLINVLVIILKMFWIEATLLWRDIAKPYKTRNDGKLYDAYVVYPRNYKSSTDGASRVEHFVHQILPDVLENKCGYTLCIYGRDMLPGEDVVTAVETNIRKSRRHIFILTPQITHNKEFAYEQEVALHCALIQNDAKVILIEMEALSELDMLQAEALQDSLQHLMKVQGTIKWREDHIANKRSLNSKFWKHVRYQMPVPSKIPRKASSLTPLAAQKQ
* = called active by the depositor; i = inactive; ! = repeats disagree. This is one part of a sample in which hits are shown more often than they occur.

SMILES	ST2 IL33 inh
O=C(CN1C(=O)CCc2cc(S(=O)(=O)N3CCCCC3)ccc21)NC1CCCC1	i
COc1ccc(CN2C[C@H](O)C[C@H]2c2nc(-c3ccc(F)cc3)no2)c(OC)c1OC	47.0%*
CCC(C)OC(=O)CSc1nc2ccccc2s1 (stereo not drawn)	i
CC(=O)c1ccc(NC(=O)O[C@@H]2CO[C@H]3[C@@H]2OC[C@@H]3NC(=S)Nc2cccc(C#N)c2)cc1	i
Cc1ccccc1Cn1c(NCc2ccccc2)nc2c1c(=O)n(C)c(=O)n2C	i
Cn1cc(C(=O)N2CCN(Cc3ccccc3)CC2)c2c3ccccc3n(C)c2c1=O	i
O=C(CCN1CCCCC1)c1ccc(Cl)cc1	i
O=C(CN1C(=O)C2CCCCN2c2ccc(C(=O)N3CCCCC3)cc21)Nc1ccc2c(c1)OCCO2 (stereo not drawn)	i
CCOc1cc(/C=C2/C(=O)N(c3ccccc3)N=C2C)ccc1O	i
Cc1ccc(OCC(=O)N2CCN(c3ccccc3)CC2)cc1C	i
Cn1ccnc1C(O)C1CCN(c2nccc(CCC(F)(F)F)n2)CC1 (stereo not drawn)	i
CN(C)c1ccc(C=C2c3cc([N+](=O)[O-])cc([N+](=O)[O-])c3-c3c2cc([N+](=O)[O-])cc3[N+](=O)[O-])cc1	42.0%*
CNC(=O)C1CCC(Cn2c(=O)c3sccc3n(CC(=O)N3CCCCCC3)c2=O)CC1 (stereo not drawn)	i
O=C1C2[C@H](C(=O)N1c1ccc(Cl)c(C(F)(F)F)c1)[C@H]1C=C[C@@H]2C12CC2 (stereo partly drawn)	i
COc1cccc(/C=C2\C(=O)Nc3ccc(Br)cc32)c1OC	i
O=C(CN1C(=O)C2(OCCCO2)c2ccccc21)NCCC1=CCCCC1	i
c1ccc(CN(Cc2cnc3nccn3c2)Cc2nccs2)cc1	i
Cc1cc(C)nc(NS(=O)(=O)c2ccc(NC(=O)c3ccc(Br)cc3)cc2)n1	i
CC1CCc2c(sc(NC(=O)c3cc(=O)c4ccccc4o3)c2C#N)C1 (stereo not drawn)	i
CCN(CC)CCNC(=O)c1cc2cc3cc(OC)ccc3nc2s1	i
COc1ccc(CN2CCN(c3ccccc3OC)CC2)cc1OC	30.0%*
COc1ccc(-c2nc(SC3CC(=O)N(c4ccc([N+](=O)[O-])cc4)C3=O)n[nH]2)cc1 (stereo not drawn)	i
CCN(CC)S(=O)(=O)c1ccc(C(=O)N=c2sc3ccccc3n2C)cc1	i
COc1ccc(OC)c(Nc2cc(C)nc3c(C)c(C)ccc23)c1	37.0%*
O=C1C=C(/C=C/c2ccccc2)C[C@H](c2ccccc2)[C@H]1n1nnc([N+](=O)[O-])n1	58.0%*
SMILES	ST2 IL33 inh
O=C(CN(Cc1ccccc1Cl)S(=O)(=O)c1ccc(Cl)cc1)N1CCCC1	i
CCOC(=O)c1c(NC(=O)c2ccc(Cl)s2)sc2c1CCN(C)C2	i
C=CCN(CC=C)C(=O)C(c1ccccc1)c1ccccc1	i
COC(=O)c1sc2ccccc2c1NC(=O)c1ccc(S(=O)(=O)N2CCCC2)cc1	i
O=c1/c(=C/c2cccc([N+](=O)[O-])c2)sc2n1CN(c1cccc(F)c1)CN=2	i
Cc1ccc(-n2c(SCC(=O)N3CCCC3)nc3c(c2=O)SCC3)cc1	i
COc1cc(CN2CCN(c3ncccn3)CC2)c([N+](=O)[O-])cc1OC	i
CCCC(=O)N1c2ccccc2Sc2ccccc21	i
COc1ccc(OC)c(-c2ncnn2-c2sc3c(c2C#N)CCCCC3)c1	34.0%*
Oc1oc(-c2ccc(Br)cc2)nc1C=Nc1ccc(Br)cn1	i
COc1ccc(C2CC(c3cccs3)=NN2S(=O)(=O)c2ccc(C)cc2)cc1 (stereo not drawn)	32.0%*!
Fc1ccccc1N1CCN(Cc2ccco2)CC1	i
COc1ccc2cc3cc(C(=O)NCCCN4CCCC4)oc3nc2c1	33.0%*!
Cc1cc(N2CCC(C)CC2)nc2ccc(NC(=O)CCC(=O)N3CCCC3)cc12	i
CC(C)c1ccc2oc(-c3ccc(NC(=O)c4cccs4)cc3)nc2c1	i
CC1CCN(c2nc3c(c(=O)n(C)c(=O)n3C)n2Cc2ccccc2Cl)CC1	i
CC1CCCCN1C(=O)c1cc(-c2ccc(F)cc2)on1 (stereo not drawn)	i
CCOc1ccc2nc(Nc3nc4c(c(=O)[nH]3)CCC4)nc(C)c2c1	31.0%*
O=C(Nc1ccc(Oc2ccccc2)cc1)O[C@@H]1CO[C@H]2[C@@H]1OC[C@@H]2Nc1nccc(-c2cccs2)n1	34.0%*
CCOc1ccc(-c2nc3s/c(=C\c4ccc(F)cc4)c(=O)n3n2)cc1	i
CCN(CC)c1ccc(N=Cc2cccc(OC)c2O)cc1	94.0%*
COc1ccc(NC(=O)O[C@@H]2CO[C@H]3[C@@H]2OC[C@@H]3NC(=O)Nc2cccc(C#N)c2)cc1	66.0%*
O=C(C1CC1)N1CCc2cc(Br)cc(S(=O)(=O)NC3CCCC3)c21	i
CC(C)OC(=O)c1c(NC(=O)CSc2ncccn2)sc2c1CCCC2	i
CC1=C[C@@H](CNC(=O)c2ccc(C#N)cc2)[C@H](C(C)C)C[C@H]1CC(=O)NCCN(C)C	31.0%*
SMILES	ST2 IL33 inh
Cc1ccc(N=C2C(=O)N(CN3CCOCC3)c3ccccc32)cc1	i
CCCc1nc2nc[nH]n2c(=O)c1NC(=O)Nc1ccccc1C	i
FC(F)(F)c1ccc(CN2CC[C@H](c3nc4ccccc4s3)C2)cc1	i
O=C(Nc1ccccc1[N+](=O)[O-])c1cc(I)ccc1Cl	35.0%*
COc1ccc(-c2cc3ccccc3[nH]2)cc1	i
COc1cc2c3c(c1)C(C)CC(C)(C)N3C(=O)C2=O (stereo not drawn)	40.0%*
COc1ccc(-c2noc([C@@H]3Cc4nc[nH]c4CN3C(=O)Nc3ccc(Cl)cc3)n2)cc1	i
CCOC(=O)c1nn(CCc2scnc2C)c2c1CN(C/C(C)=C/c1ccco1)CC2	i
COc1ccccc1CCN1CCC(CN(C)C(=O)Cc2ccsc2)CC1	i
CC(C(=O)N(C)CCC(C)(C)O)n1cc(Cl)cn1 (stereo not drawn)	i
COc1ccc(N(C(=O)Cn2nnnc2N)C2(C(=O)Nc3c(C)cccc3C)CCCCC2)cc1	i
Cc1ccnc(Nc2nc(-c3ccccc3)cs2)c1	i
O=C(CCc1ccccc1)Nc1scc(-c2cccs2)c1C(=O)O	i
COc1cc([N+](=O)[O-])ccc1-c1ccc(/C=C2\C(=O)N(c3cccc(Cl)c3)N=C2C)o1	i
COc1ccc(N2C(=O)C3C(c4ccc(F)cc4)OC4(C(=O)c5ccccc5C4=O)C3C2=O)cc1 (stereo not drawn)	i
Cc1ccc(N2C(=O)C3CCCCC3C2=O)cc1C (stereo not drawn)	i
COc1cc(OC)cc(N2C(=O)[C@@H]3C[C@@H](NC(=O)c4cccn4C)CCN3C2=O)c1	i
Cc1ccc(C)c(-c2csc(Nc3ccc(F)cc3)n2)c1	i
CC(C)(C)SCCNC(=O)c1ccc(N(Cc2ccccc2Cl)S(C)(=O)=O)cc1	i
CCCn1c(Oc2ccc(C(C)(C)C)cc2)nc2c1c(=O)n(C)c(=O)n2C	i
Oc1ccc(/C=C/c2ccc(/C=C/c3ccc(O)cc3)c(Br)c2)cc1	i
O=C(N[C@H]1CCCCNC1=O)c1ccc(N2CCC(NCCc3ccccn3)CC2)cc1	i
Cc1csc2ncc(C(=O)Nc3ccccc3)c(=O)n12	i
CC1(C)Cc2nc3sc4c(=O)[nH]cnc4c3cc2CS1	80.0%*
COC(=O)c1cc(O)c(OCc2ccccc2)c(O)c1	i
CCCc1noc2c1C(=O)CC(C)(C)C2	i
CC(C)NC(=O)c1cn(C)c(=O)c2c1c1ccccc1n2C	i
CSC1=N/C(=C\c2cc3c(cc2Br)OCO3)C(=O)S1	i
C=CCn1c(CCNC(=O)COc2ccccc2)nc2ccccc21	i
Cc1ccc(-c2nc3cnccn3c2Nc2ccc3c(c2)OCO3)o1	i
